According to PubChem BioAssay (NCI):
This is part of a sample that, as a whole, favours compounds with a hit. Of some 83,000 tested, about 20% had one in any assay.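 Compound tested at a single concentration for 48 hours in 96-well plates; a percent growth value below 10 was scored as active.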 Values without a mark were called inactive. Active and inactive are the calls of the source.

Test system: SW-620 colon
Assay: NCI-60 one-dose screen, 48 h (100 = growth as untreated, 0 = no growth, -100 = all killed)
Details: 10 µM unless noted
Experimental: Growth inhibition of the SW-620 human tumor cell line is measured as a screen for anti-cancer activity. Cells are grown in 96 well plates and exposed to the test compound for 48 hours. Compounds are tested at a single concentration, which is 10^-5 M for most compounds. The reported endpoint is percent growth (GI% or GIPRCNT), where numbers from 0 - 100% represent growth inhibition, and numbers from -100% - 0 represent cell death. For example, a value of 40 represents 60% growth inhibition. A value of 0 means no net growth occurred over the course of the experiment. A value of -40 indicates 40% of cells at the beginning of the experiment died by the end of the experiment. A value of -100 means all cells are dead at the end of the experiment.
NCI-60 Human Tumor Cell Lines Screen was performed using the standard one-dose NCI protocol, which is described in more detail at https://dtp.cancer.gov/discovery_development/nci-60/default.htm.
Compounds with GIPRCNT values below 10 were considered active. Activity score was based on GIPRCNT using the following formula: […]
Score is 0 for GIPRCNT values of 100 or above, 50 for GIPRCNT values of 0, and 100 for GIPRCNT values of -100.

Row | SMILES | growth
1 | CC1CN1CCCCN1CC1C (stereo not given) | 105%
2 | CC[C@H](C)[C@H](NC(=O)[C@H]1CCCCN1C)C(=O)N(C)[C@H](CC(=O)c1nc(C(=O)N[C@@H](Cc2ccccc2)C[C@H](C)C(=O)O)cs1)C(C)C | 50.2%
3 | O=C(c1ccccc1O)c1[nH]c(Cl)c(Cl)c1-n1c(C(=O)c2ccccc2O)cc(Cl)c1Cl | 7.86% (active)
4 | CCOP(=O)(Cc1ccc(C#N)cc1)OCC | 99.9%
5 | COc1cc(/C=C\c2cc(OC)c(OC)c(OC)c2)cc(NS(=O)(=O)c2cccc(Cl)c2)c1OC | 25.4%
6 | COC(=O)CCC1=C(C)c2cc3[n-]c(cc4nc(cc5[n-]c(cc1n2)c(CCC(=O)OC)c5C)C=C4C)cc3C.[Cd+2] | 25.3%
7 | Oc1c(O)c(Cl)c(Cl)c(Cl)c1Cl | 28%
8 | COC(=O)[C@@H](C)C[C@H](Cc1ccccc1)NC(=O)c1csc([C@@H](C[C@H](C(C)C)N(C)C(=O)[C@@H](NC(=O)[C@H]2CCCCN2C)c2ccc(F)cc2)OC(C)=O)n1 | 22.8%
9 | CC(=O)O[C@H](C[C@H](C(C)C)N(C)C(=O)[C@@H](NC(=O)[C@H]1CCCN1C)C(C)C)c1nc(C(=O)N[C@@H](Cc2ccccc2)C[C@H](C)C(=O)O)c(C)s1 | 25.1%
10 | CC1=C2[C@@H](CC1)[C@]1(C)O[C@@](C(C)C)(C[C@H]1O)[C@H]2OC(=O)C1CC1c1ccccc1 (stereo not given in full) | 101%
11 | C[N+]12CN3CN(CN(C3)C1)C2 | 96.7%
12 | CNC(=O)Oc1ccc(C(C)(C)C)cc1OC(=O)NC | 94.8%
13 | O=C(O)C1C(C(=O)O)C2(Cl)C(Cl)=C(Cl)C1(Cl)C2(Cl)Cl.[Hg] (stereo not given) | 86.7%
14 | N#CC1(c2ccccc2)CCN(Cc2ccccc2)CC1 | 101%
15 | CC[C@H](C)[C@H](NC(=O)[C@H]1CCCCN1C)C(=O)N(C)[C@H](C[C@@H](O)c1nc(C(=O)N[C@@H](Cc2ccccc2)C[C@H](C)C(=O)O)cs1)C(C)C | 58.6%
16 | Cc1c(O)c(CN(CCCl)CCCl)cc(CN(CCCl)CCCl)c1O | 67.9%
17 | O=C(CC1(O)C(=O)Nc2ccccc21)c1ccc(C(=O)NCC2CCC3(CC2)OOC2(CCCCC2)OO3)cc1 (stereo not given) | 86.4%
18 | O=C(CCl)c1ccc([N+](=O)[O-])o1 | -97% (active)
19 | Cc1ccc(C(=O)NCCCOc2ccc(N)cc2Cl)cc1S(=O)(=O)F | 104%
20 | CCC1(C)CC(CCNCc2ccccc2O)(c2ccc(C)cc2)CCO1 (stereo not given) | 103%

Row | SMILES | growth
21 | N#CCCNc1ccccc1 | 103%
22 | ClCCN(CCCl)c1nc(Cl)c(C2CC(c3ccccc3)=NN2c2cc(Cl)cc(Cl)c2)s1 (stereo not given) | 98.5%
23 | Cn1cc(-c2csc(-c3cn(CCN4CCOCC4)c4ccccc34)n2)c2cccnc21 | 83.1%
24 | CCOC(=O)[C@@H](C)C[C@H](Cc1ccccc1)NC(=O)c1csc([C@@H](C[C@H](C(C)C)N(C)C(=O)[C@H](CCC(C)C)NC(=O)[C@H]2CCCCN2C)OC(C)=O)n1 | 25.4%
25 | Nc1ncnc2n[nH]nc12 | 61.5%
26 | CN(C)CCCOc1ccc2c(c1)c(C(=O)C(=O)NCCO)cn2Cc1ccccc1 | 105%
27 | CC[C@@H]1[C@@H](C)O[C@@](O)([C@@H](C)[C@H](O)[C@H](C)[C@H]2OC(=O)/C=C/C=C/[C@H](C)[C@@H]([C@@H](C)[C@@H](O)[C@H](C)[C@@]3(O)C[C@@H](O[C@H]4C[C@@H](O)[C@H](O)C(C)O4)[C@H](CC)[C@@H](C)O3)OC(=O)/C=C/C=C/[C@@H]2C)C[C@H]1O[C@@H]1C[C@@H](O)[C@H](O)C(C)O1 (stereo not given in full) | -85.3% (active)
28 | CCCCCC1(CCBr)C(=O)NC(=O)NC1=O | 101%
29 | CC[C@H](C)[C@H](NC(=O)C12CC(NC(C)=O)(C1)C2)C(=O)N(C)[C@H](C[C@@H](OC(C)=O)c1nc(C(=O)N[C@@H](Cc2ccccc2)C[C@H](C)C(=O)OC)cs1)C(C)C | 23.7%
30 | CCOC(=O)[C@@H](C)C[C@H](Cc1ccccc1)NC(=O)c1csc([C@@H](C[C@H](C(C)C)N(C)C(=O)[C@@H](NC(=O)[C@H]2CCCCN2C)C(C)(C)CC)OC(C)=O)n1 | 21.9%
31 | CC(=O)O[C@H]1C(=O)[C@@]2(C)[C@H]([C@H](OC(=O)c3ccccc3)[C@]3(O)C[C@H](OC(=O)[C@H](OC(=O)OC[C@@H]4COC(C)(C)O4)[C@@H](NC(=O)c4ccccc4)c4ccccc4)C(C)=C1C3(C)C)[C@]1(OC(C)=O)CO[C@@H]1C[C@@H]2O | 26.5%
32 | COC(=O)C1OC(Oc2ccc(N(CCCl)CCCl)cc2)C(OC(C)=O)C(OC(C)=O)C1OC(C)=O (stereo not given) | 75.4%
33 | CC[C@H](C)[C@H](NC(=O)c1cccn1C)C(=O)N(C)[C@H](C[C@@H](OC(C)=O)c1nc(C(=O)N[C@@H](Cc2ccccc2)C[C@H](C)C(=O)OC)cs1)C(C)C | 26.2%
34 | CC(C)(C)C(=O)OCOP(=O)(OCOC(=O)C(C)(C)C)C1CCCN(O)C1=O (stereo not given) | 22.9%
35 | CC(=O)O[C@H]1C(=O)[C@@]2(C)[C@H]([C@H](OC(=O)c3ccccc3)[C@]3(O)C[C@H](OC(=O)[C@H](OC(=O)OCC4COC(C)(C)O4)[C@@H](NC(=O)c4ccccc4)c4ccccc4)C(C)=C1C3(C)C)[C@]1(OC(C)=O)CO[C@@H]1C[C@@H]2O (stereo not given in full) | 38.7%
36 | COc1cc(NC(C)CCCNC2CN3CCC2CC3)c2ncccc2c1 (stereo not given) | 72.6%
37 | Cc1c(C)c([N+](=O)[O-])c(C)c(C)c1[N+](=O)[O-] | 112%
38 | CCCCCCCCCCCCCC[P+](CCCCCC)(CCCCCC)CCCCCC | -86.3% (active)
39 | COC(=O)[C@@H](C)C[C@H](Cc1ccc2ccccc2c1)NC(=O)c1csc([C@@H](C[C@H](C(C)C)N(C)C(=O)[C@@H](NC(=O)[C@H]2CCCCN2C)C(C)C)OC(C)=O)n1 | 51.2%
40 | COc1cc(C=C2c3ccccc3C(=O)c3ccccc32)ccc1OCCCCOc1cc2c(cc1OC)C(=O)N1CCCC1C=N2 (stereo not given) | -84.4% (active)
